Screening data deposited in PubChem by National Center for Advancing Translational Sciences (NCATS).
Akt phos inh = inhibitors of Akt phosphorylation; Neuro2A IGF-stimulated pAkt S473 HTRF, 20 min; stronger effect = lower value; 360,000 compounds, 0.32% hits; activity change, % for hits at 50 µM; in the data active = activity change below about -80%; inconclusive = mostly about -51% to -80%; note: % is set by controls: 0 for no effect and ±100 for the full control effect
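Neuro2A cells in DMEM with 0.5% FBS, overnight at 37 deg C, given compound at single 50 µM final, then IGF (6 nM final) for 20 min at 37 deg C. Lysed; phospho-Akt Ser473 by HTRF after 24 h, 665/615 ratio.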
RXFP1 antagonist = antagonists of human relaxin receptor RXFP1 | 350,000 compounds, 0.59% hits | AID 1259400 | activity change, negative = inhibition, % at 57.5 µM | HEK293-RXFP1, relaxin-stimulated cAMP HTRF, 30 min; stronger effect = lower value;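 active = activity change of -60% or lower, but not beyond a set lower limit; inconclusive = change between -60% and -40%, or beyond the set limit; inactive = change above -40%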; note: % is set by controls: 0 for no effect and ±100 for the full control effect
Target sequence (Q9HBX9 whole entry, looked up): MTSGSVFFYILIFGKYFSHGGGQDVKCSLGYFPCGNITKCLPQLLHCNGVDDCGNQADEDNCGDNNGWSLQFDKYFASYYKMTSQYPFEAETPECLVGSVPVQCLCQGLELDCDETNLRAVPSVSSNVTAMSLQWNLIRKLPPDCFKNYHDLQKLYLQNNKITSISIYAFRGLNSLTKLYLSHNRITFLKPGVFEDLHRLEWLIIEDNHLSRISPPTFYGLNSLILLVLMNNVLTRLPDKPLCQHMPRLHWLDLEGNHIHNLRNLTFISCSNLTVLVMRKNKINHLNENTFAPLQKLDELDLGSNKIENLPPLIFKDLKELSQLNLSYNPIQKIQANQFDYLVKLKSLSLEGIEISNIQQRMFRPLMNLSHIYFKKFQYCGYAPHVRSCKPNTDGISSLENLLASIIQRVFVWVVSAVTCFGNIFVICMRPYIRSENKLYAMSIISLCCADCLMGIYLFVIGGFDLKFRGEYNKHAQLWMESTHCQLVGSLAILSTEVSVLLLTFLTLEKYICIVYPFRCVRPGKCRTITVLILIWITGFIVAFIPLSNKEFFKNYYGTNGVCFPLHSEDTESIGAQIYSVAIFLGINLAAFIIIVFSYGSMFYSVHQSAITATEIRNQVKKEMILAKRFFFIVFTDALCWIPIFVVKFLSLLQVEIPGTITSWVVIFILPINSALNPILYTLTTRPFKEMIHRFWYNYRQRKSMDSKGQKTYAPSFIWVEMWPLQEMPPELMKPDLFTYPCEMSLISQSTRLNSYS
RXFP1 ag = agonists of human relaxin receptor RXFP1; HEK293T-RXFP1 cAMP TR-FRET, 30 min; response scale: percent of porcine relaxin response, buffer zero; Q9HBX9; 370,000 compounds, 0.3% hits; AID 2676; Potency, µM (doses to about 57.5 µM), for the others: at the top dose activation, actives largely listed as activators; active = well fitted activation curve with a large enough effect; inconclusive = small, poorly fitted or top-dose-only effect; note: potency is the fitted concentration of half-maximal effect; % is set by controls: 0 for no effect and ±100 for the full control effect; nearly all actives have a fitted effect of over 60% in size
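Agonist response is measured as cAMP accumulation in an RXFP1-transfected HEK293T line under PDE4 inhibition. Values are scaled between buffer-only and 29 nM porcine relaxin, and EC50s come from standard Hill equation fits.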
gsp antag = gsp mutant antagonism. 340,000 compounds, 0.4% hits. Potency, µM (doses to about 76.9 µM), inactives show top-dose activity change, negative = inhibition, usual class: inhibitors. gsp-mutant cells, cAMP HTRF, 30 min; calls by dose curve; cell line not stated here;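 note: intracellular cAMP measured with PDE inhibitor Ro 20-1724 present during compound exposure; potency is the fitted concentration of half-maximal effect; % is set by controls: 0 for no effect and ±100 for the full control effect; nearly all actives have a fitted effect of over 65% in size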
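HTRF cAMP read-out (cAMP-d2 plus anti-cAMP antibody-K in lysis buffer, 30 min RT). Before lysis, cells are exposed to compounds with […] for 30 min at 37C in DPBS containing Ca/Mg, BSA and Tween 20.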
gsp ag = gsp mutant agonism. gsp mutant cells, cAMP HTRF, 30 min. Potency, µM (series often up to 76.9 µM), for inactives: at the highest dose activation (cAMP increase), most hits filed as activators. 340,000 compounds, 0.13% hits. AID 624287; active = well fitted activation curve with a large enough effect; inconclusive = small, poorly fitted or top-dose-only effect, or another doubt; inactive = no such curve, though single readings can be large or run the other way; cell line not stated here;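 note: phosphodiesterase inhibitor Ro 20-1724 added with compounds to block cAMP breakdown; potency is the fitted concentration of half-maximal effect; nearly all actives have a fitted effect of over 60% in size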
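Cells stably selected in G418 were plated at 2000/well, grown 16-24 hr, then given compounds in DMSO with the PDE inhibitor […] (300 uM solution added) for 30 min at 37C; cAMP was read by HTRF.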
* marks the source's active call; other numbers are inactive results; i = inactive; ? = inconclusive; / = not tested or not shown; ! = not confirmed by another sample; [ ] = dose if it differs, or a comment. In the library only some 1.2% were active in any assay of this set; here they are far more common.

SMILES	Akt phos inh	RXFP1 antagonist	RXFP1 ag	gsp antag	gsp ag
CCC(=O)Oc1ccc(C/C(=N\O)c2ccc(O)cc2O)o1	i	-60*	-1%	5.6µM*	-20%
CCc1cccc(C)c1NC(=O)c1cc(S(=O)(=O)N(Cc2ccc(C(=O)OC)cc2)Cc2ccc(OC)c(OC)c2)ccc1F	/	-1	2%	/	/
COc1cc(OC)cc(C(=O)NCCCN2CCOCC2)c1	-120%*	6	0%	2%	26%
COc1ccc(OC)c(NC(=O)CN2C(=O)CC(C)Sc3ccccc32)c1 (configuration not stated)	/	/	2%	/	/
CCCSc1ncc(Cl)c(C(=O)Nc2ccc(S(=O)(=O)N3CCCCC3C)cc2)n1 (configuration not stated)	/	1	-1%	/	/
COc1ccc(CCN2C(=O)C(O)=C(C(=O)c3ccco3)C2c2cccs2)cc1OC (configuration not stated)	i	16	?	32%	18µM*
O=C(c1cc(COc2c(F)cccc2F)on1)N1CCC(c2ccccc2Cl)C1 (configuration not stated)	i	-10	0%	-13%	-4%[15.4 µM]
CC1CC(=O)N(CC(=O)NC2CCCCC2)c2ccccc2S1 (configuration not stated)	i	8	0%	9%	9%
CN1C(=O)C2(OCC(COc3ccc(Cl)cc3)O2)c2ccccc21 (configuration not stated)	i	1	0%	35µM*	4%
OC1(c2ccc(Cl)cc2)CCNCC1	/	-30	/	/	/
O=C(Nc1cccn(Cc2c(Cl)cccc2Cl)c1=O)C1CC1	i	-8	-2%	-2%	1%[15.4 µM]
CCOC(=O)Cn1c(=O)oc2cc(S(=O)(=O)N3CCN(c4ccccn4)CC3)ccc21	i	/	-1%	-7%	1%
COc1ccc(C2C(C(=O)c3ccco3)=C(O)C(=O)N2CCOCCO)cc1OC (configuration not stated)	-85%*	1	3%	10%	-6%
COCCCNC(=O)CSc1nc2cc3c(cc2c(=O)n1CCCCCC(=O)NCc1ccc2c(c1)OCO2)OCO3	/	-3	2%	/	/
COc1cc(NS(=O)(=O)c2ccc(C)cc2C)cc(OC)c1OC	i	9	2%	35µM*	?
Cc1[nH]c(=S)c(C#N)c(C)c1CCC#N	i	-119*	0%	1%	?
CCN(CC)S(=O)(=O)c1cccc(C(=O)Nc2cc(C)on2)c1	i	2	0%	50µM*	16%
CC1NC(=O)c2cccnc2-n2c1nc1ccccc1c2=O (configuration not stated)	i	11	/	/	?
CN(C)[C@@H]1C(=O)C(C(N)=O)=C(O)[C@@]2(O)C(=O)C3=C(O)c4c(O)cccc4C[C@H]3C[C@@H]12	/	-6	/	/	/
COc1cc(/C=N/NC(=O)c2ccncc2)ccc1OCC(=O)Nc1ccccc1	i	-74*	-2%	-16%	-1%
CCOC(=O)c1ccc(NC(=O)c2ccc(C)c(S(=O)(=O)N3CCOCC3)c2)cc1	i	?	1%	28µM*	0%
O=S(=O)(NC[C@@H]1CCC[C@H](CNS(=O)(=O)c2c(F)cccc2F)C1)c1ccc2c(c1)OCCO2	/	/	3%	/	/
COc1cc(NS(=O)(=O)c2cc3[nH]c(=O)c(=O)[nH]c3cc2C)cc(OC)c1OC	i	6	3%	10%	22%
CCc1ccc2oc(C(=O)NCCc3ccc(OC)c(OC)c3)cc(=O)c2c1	/	-18	0%	/	/
Cc1cc(Br)c2[nH]cc(CCNC(=O)c3ccco3)c2c1	i	-88*	-1%	-15%	-25%
SMILES	Akt phos inh	RXFP1 antagonist	RXFP1 ag	gsp antag	gsp ag
COC(=O)c1ccc2nc(NC(=O)C3CCCCC3)sc2c1	i	-9	6%	3%	-44%
CN(C)S(=O)(=O)c1cccc(COc2ncnc3c(Cl)cc(Cl)cc23)c1	i	12	16µM*	-6%	?
CC(=O)Oc1ccc(C2(c3ccc(OC(C)=O)cc3)Oc3ccccc3NC2=O)cc1	/	-32	/	/	/
C1CCC(Nc2nnnn2C2CCCCC2)CC1	-104%*	-2	-1%	-1%	4%
COc1cccc(C(=O)NNC(=O)C(=O)Nc2cccc(Cl)c2C)c1	i	-70*	1%	1%	4%
COc1cc(NC(=O)Cn2c(=O)n(Cc3ccccc3Cl)c(=O)c3cc(OC)c(OC)cc32)cc(OC)c1	/	/	25µM*	/	/
COc1ccc(S(=O)(=O)N2CCN(C(=O)NC3CCCCC3)CC2)cc1OC	-106%*	-11	-1%	-9%	-24%
COCCc1ccc(OCC2CO2)cc1 (configuration not stated)	/	5	/	/	/
CC(C)CCN(Cc1ccco1)C(=O)c1cc2c(Cl)nc3ccccc3c2s1	/	/	1%	/	/
COc1ccc(-c2ocnc2C(=O)N2CCN(C(=O)C(c3ccccc3)c3ccccc3)CC2)cc1	i	-5	4%	25µM*	-8%[15.4 µM]
Cc1ccc(-n2cc(CNCCCn3cccn3)c(-c3cccc(C)c3)n2)cc1	i	-64*	1%	1%	-12%[15.4 µM]
Cc1[nH]n(-c2ccccc2)c(=O)c1Sc1ccc(Cl)cc1	i	-3	0%	-5%	-13%
N#C/C(=N\Nc1ccc(Cl)c(Cl)c1)C(=O)C1CC1	i	-36	2%	25µM*	-24%
CCn1c(=O)c([N+](=O)[O-])c(NCCc2ccccc2)c2ccccc21	i	-10	0%	40µM*	-8%
COc1ccccc1CC1S/C(=N/N=C/c2ccco2)NC1=O (configuration not stated)	i	6	0%	28µM*	-28%
CCCCOCCCNC(=O)c1c(-c2ccccc2)noc1C	-122%*	10	0%	4%	-8%
Cn1nc(CC(=O)NCc2ccc(C(F)(F)F)cc2)c2ccccc2c1=O	i	5	4%	13µM*	-17%
O=S(=O)(/C=C/c1ccccc1)n1cnc2ccccc21	-118%*	-2	0%	-4%	-4%
CC1CCCN(S(=O)(=O)c2ccc3c(c2)c(=O)nc2ccc(Cl)cn23)C1 (configuration not stated)	i	40	1%	40µM*	?
CS(=O)(=O)c1ccc(-c2cn3ccccc3n2)cc1	/	-4	/	/	/
CSc1ccc(C2C(C(=O)c3ccco3)=C(O)C(=O)N2c2nnc(SC)s2)cc1 (configuration not stated)	i	-2	16µM*	-5%	?
CC1CCCCC1NC(=O)COC(=O)c1c2c(nc3ccccc13)/C(=C\c1ccco1)CC2 (configuration not stated)	i	-65*	/	-13%	?
COc1cccc(CNC(=O)c2ccc(-c3nc(CS(=O)c4ccccc4)c(C)o3)cc2)c1 (configuration not stated)	/	/	0%	/	/
